PABP polyA inh: PABP-poly(A) binding inhibition; hit rate 1% among 290,000; calls only at 35 µM; PABP-poly(A) RNA binding, fluorescence polarization; P11940;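 note: calls also rest on retests at 20 µM and on dose response follow-up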
eIF4H FP inh: inhibitors of RNA binding by human eIF4H | eIF4H fluorescence polarization binding assay | inhibition, % at 35 µM | hit rate 0.94% among 290,000;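 note: calls also rest on retests at 20 µM and on dose response follow-up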
14-3-3 Bad PPI: disrupts binding of bovine 14-3-3 zeta to phospho-Bad peptide. P63103. TR-FRET 14-3-3zeta/Dy647-pBad peptide displacement, 1 h. inhibition, % at 21.7 µM. hit rate 0.71% among 220,000. AID 781;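 active = inhibition above about 70%, limit read from the data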
Target sequence (P63103 whole entry, looked up): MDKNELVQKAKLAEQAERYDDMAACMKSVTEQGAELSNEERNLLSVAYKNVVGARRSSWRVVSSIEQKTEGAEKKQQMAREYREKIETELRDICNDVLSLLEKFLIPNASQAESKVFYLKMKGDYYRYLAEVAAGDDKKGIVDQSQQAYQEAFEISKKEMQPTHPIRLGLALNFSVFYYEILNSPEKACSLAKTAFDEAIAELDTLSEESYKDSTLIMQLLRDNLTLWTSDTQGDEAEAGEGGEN
PABP1 MLLE inh: inhibitors of microRNA-mediated deadenylation, human PABP1 MLLE binding. GST-MLLE / FITC-PAM2 fluorescence polarization. hit rate 0.36% among 360,000. inhibition, % at 20 µM. P11940; in the data active = inhibition above about 35%, passing the limit was not always enough
eIF4E 4G PPI: blocks eIF4E binding to eIF4G. TR-FRET eIF4E-eIF4GI(517-606) binding, 2 h. P63073+Q04637. hit rate 0.37% among 220,000. inhibition, % at 21.7 µM;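 active = inhibition above about 30%, limit read from the data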
Numbers stand for hits; [ ] = dose if it differs, or a comment. This is a sample that favours compounds with a hit; in the whole collection about 1.9% have one here. Unless noted, the rule behind the calls is not given here.

What do the screens show for `COc1ccc(-c2cc(=O)c3ccc(O)cc3o2)cc1`?
PABP1 MLLE inh: inactive

How did CC1CCCCC1NCC(=O)Nc1ccccc1-c1ccccc1 (centres undefined) do in these assays?
PABP polyA inh: inactive; eIF4H FP inh: inactive; 14-3-3 Bad PPI: 71; PABP1 MLLE inh: inactive; eIF4E 4G PPI: inactive

Results for COC(Cc1n[nH]c(=S)n1-c1ccccc1)OC ?
PABP polyA inh: inactive; eIF4H FP inh: inactive; 14-3-3 Bad PPI: 75.6; PABP1 MLLE inh: inactive; eIF4E 4G PPI: inactive

What do the screens show for `CS(=O)(=O)N1CCN(c2ccc([N+](=O)[O-])c(NCc3ccc(Cl)cc3)c2)CC1`?
PABP polyA inh: active; eIF4H FP inh: active; 14-3-3 Bad PPI: 71; PABP1 MLLE inh: inactive; eIF4E 4G PPI: inactive

What do the screens show for `COc1ccccc1CNC(=O)C1CC(c2c(Cl)cccc2Cl)=NO1` (centres undefined)?
PABP polyA inh: inactive; eIF4H FP inh: inactive; 14-3-3 Bad PPI: 70; PABP1 MLLE inh: inactive; eIF4E 4G PPI: inactive

How did CC(C)c1cc(C(=O)Nc2cccc(Cl)c2)no1 do in these assays?
PABP polyA inh: inactive; eIF4H FP inh: inactive; 14-3-3 Bad PPI: inactive; PABP1 MLLE inh: inactive; eIF4E 4G PPI: 63[fluorescence artefact?]

What do the screens show for `Cc1[nH]c2c(C)cccc2c1CC(=O)O`?
PABP polyA inh: inactive; eIF4H FP inh: 7.2; 14-3-3 Bad PPI: 86; PABP1 MLLE inh: inactive; eIF4E 4G PPI: inactive

Results for CN(c1ccccc1C(=O)Nc1ccccc1C(=O)NCc1ccco1)S(C)(=O)=O ?
PABP polyA inh: inactive; eIF4H FP inh: inactive; 14-3-3 Bad PPI: inactive; PABP1 MLLE inh: inactive; eIF4E 4G PPI: inactive

What do the screens show for `Cc1ccc(NC(=O)CSc2nc(O)c(Cc3ccccc3)c(=O)n2-c2ccccc2)cc1`?
PABP polyA inh: inactive; eIF4H FP inh: inactive; 14-3-3 Bad PPI: inactive; PABP1 MLLE inh: inactive; eIF4E 4G PPI: inactive

How did CCn1c(SCC(=O)NCc2ccc3c(c2)OCO3)nnc1-c1cccs1 do in these assays?
PABP polyA inh: inactive; eIF4H FP inh: inactive; 14-3-3 Bad PPI: inactive; PABP1 MLLE inh: inactive; eIF4E 4G PPI: 67.7

How did COc1ccccc1OCCCCCc1c(C)n[nH]c1C do in these assays?
PABP polyA inh: inactive; eIF4H FP inh: inactive; 14-3-3 Bad PPI: 72; PABP1 MLLE inh: inactive; eIF4E 4G PPI: inactive

What do the screens show for `O=C(NCCO)Nc1ccc2nsnc2c1`?
PABP polyA inh: inactive; eIF4H FP inh: inactive; 14-3-3 Bad PPI: inactive; PABP1 MLLE inh: inactive; eIF4E 4G PPI: inactive

What do the screens show for `C/C(=N/NC(=O)Cc1cccn1C)c1ccccc1`?
PABP polyA inh: inactive; eIF4H FP inh: inactive; 14-3-3 Bad PPI: inactive; PABP1 MLLE inh: inactive; eIF4E 4G PPI: inactive

What do the screens show for `CCCOc1ccc(C(=O)NC(=S)N2CCN(c3cc4c(cc3F)c(=O)c(C(=O)O)cn4CC)CC2)cc1`?
PABP polyA inh: inactive; eIF4H FP inh: inactive; PABP1 MLLE inh: inactive

How did COC(C[C@H](O)C[C@H](O)[C@H](C)OCc1ccccc1)OC do in these assays?
PABP polyA inh: inactive; eIF4H FP inh: inactive; 14-3-3 Bad PPI: inactive; PABP1 MLLE inh: inactive; eIF4E 4G PPI: inactive

What do the screens show for `[O-]/[N+](=C\C=C\c1ccccc1)c1ccccc1`?
PABP polyA inh: active; eIF4H FP inh: 1.1; 14-3-3 Bad PPI: inactive; PABP1 MLLE inh: inactive; eIF4E 4G PPI: inactive

What do the screens show for `Cc1ccccc1CNC1CCCCC1`?
PABP polyA inh: inactive; eIF4H FP inh: inactive; 14-3-3 Bad PPI: inactive; PABP1 MLLE inh: inactive; eIF4E 4G PPI: inactive

What do the screens show for `C/C(=N/NC(=O)c1ccc(O)cc1)c1cccc([N+](=O)[O-])c1`?
PABP polyA inh: inactive; eIF4H FP inh: inactive; 14-3-3 Bad PPI: inactive; PABP1 MLLE inh: inactive; eIF4E 4G PPI: inactive

Results for Cc1ccc(SC2=C(Sc3ccc(C)cc3)C(=O)c3ccccc3C2=O)cc1 ?
PABP polyA inh: inactive; eIF4H FP inh: inactive; 14-3-3 Bad PPI: inactive; PABP1 MLLE inh: inactive; eIF4E 4G PPI: inactive

What do the screens show for `COC(=O)CCC(=O)OC1(C)C(=O)C=C2C=C(c3ccsc3)OC=C2C1=O` (centres undefined)?
PABP1 MLLE inh: inactive

Results for COC(=O)c1cc(C(=O)OC)cc(-n2c(C)cc(C(=O)CC#N)c2C)c1 ?
PABP polyA inh: active; eIF4H FP inh: 59; 14-3-3 Bad PPI: inactive; PABP1 MLLE inh: inactive; eIF4E 4G PPI: inactive

How did Cc1cccc(C(=O)Oc2ccc(/C=N/NC(=O)c3ccncc3)cc2)c1 do in these assays?
PABP polyA inh: inactive; eIF4H FP inh: inactive; 14-3-3 Bad PPI: inactive; PABP1 MLLE inh: inactive; eIF4E 4G PPI: inactive

How did C(=C\c1ccco1)/C=N/n1cnnc1 do in these assays?
PABP polyA inh: active; eIF4H FP inh: 93; 14-3-3 Bad PPI: inactive; PABP1 MLLE inh: inactive; eIF4E 4G PPI: inactive

What do the screens show for `O=C(CN1C(=O)c2cccnc2Oc2ccc(Cl)cc21)Nc1ccccc1F`?
PABP polyA inh: inactive; eIF4H FP inh: inactive; PABP1 MLLE inh: inactive

Results for COc1cc(CC(=O)N2CCN(C(=O)C3CCCO3)CC2)cc(OC)c1OC (centres undefined) ?
PABP1 MLLE inh: inactive

What do the screens show for `COC(=O)CCCC1=CC2=CC(=O)C(C)(OC(=O)c3cccs3)C(=O)C2=CN1Cc1ccccc1` (centres undefined)?
PABP polyA inh: inactive; eIF4H FP inh: inactive; 14-3-3 Bad PPI: inactive; PABP1 MLLE inh: inactive; eIF4E 4G PPI: inactive

How did CN1CCN(c2ccc(S(=O)(=O)N3CCCCC3)cc2NC(=O)COc2cccc(Cl)c2)CC1 do in these assays?
PABP1 MLLE inh: inactive

Results for Cc1cc(=O)[nH]c(SCC(=O)Nc2ccc(C(=O)O)cc2)n1 ?
PABP polyA inh: inactive; eIF4H FP inh: inactive; 14-3-3 Bad PPI: inactive; PABP1 MLLE inh: 47; eIF4E 4G PPI: inactive

What do the screens show for `S=C(Nc1ccc(Br)cc1Cl)Nn1cnnc1`?
PABP polyA inh: inactive; eIF4H FP inh: inactive; 14-3-3 Bad PPI: inactive; PABP1 MLLE inh: 37; eIF4E 4G PPI: inactive

Results for S=C(NCCCN1CCOCC1)NC1CCCC1 ?
PABP polyA inh: inactive; eIF4H FP inh: inactive; 14-3-3 Bad PPI: inactive; PABP1 MLLE inh: inactive; eIF4E 4G PPI: inactive

Results for Cc1cc(C(=O)COC(=O)c2ccc(O)cc2)c(C)n1Cc1ccco1 ?
PABP polyA inh: active; eIF4H FP inh: 74; 14-3-3 Bad PPI: inactive; PABP1 MLLE inh: inactive; eIF4E 4G PPI: inactive

How did COc1ccc(OC)c(S(=O)(=O)N2CCN(c3ncccn3)CC2)c1 do in these assays?
PABP polyA inh: inactive; eIF4H FP inh: inactive; PABP1 MLLE inh: inactive

Results for N#Cc1ccsc1NC(=O)CN1CCN(c2ccc(O)cc2)CC1 ?
PABP polyA inh: inactive; eIF4H FP inh: 97.8; 14-3-3 Bad PPI: inactive; PABP1 MLLE inh: inactive; eIF4E 4G PPI: inactive

Results for COc1cccc(C(=O)N2CCN(Cc3ccccc3C(F)(F)F)CC2)c1 ?
PABP polyA inh: inactive; eIF4H FP inh: inactive; 14-3-3 Bad PPI: 74.0; PABP1 MLLE inh: inactive; eIF4E 4G PPI: inactive

What do the screens show for `CCCn1c(=O)[nH]c(=O)c2c1nc(-c1ccc3c(c1)OCCO3)n2CCN1CCOCC1`?
PABP polyA inh: inactive; eIF4H FP inh: inactive; 14-3-3 Bad PPI: 72; PABP1 MLLE inh: inactive; eIF4E 4G PPI: inactive

What do the screens show for `COc1ccc(CCN2CCCC(CN(C)Cc3cc(Cl)c(O)c(OC)c3)C2)cc1` (centres undefined)?
PABP polyA inh: inactive; eIF4H FP inh: inactive; PABP1 MLLE inh: inactive

What do the screens show for `Cc1ccc(NC(=O)CN2C(=O)/C(=C3\SC(=S)N(C4CCS(=O)(=O)C4)C3=O)c3ccccc32)cc1` (centres undefined)?
PABP polyA inh: inactive; eIF4H FP inh: inactive; 14-3-3 Bad PPI: 92.6[fluorescence artefact?]; PABP1 MLLE inh: inactive; eIF4E 4G PPI: inactive

How did O=C(O)CSCC(=O)N(Cc1ccccc1)c1nc(-c2ccccc2)c(-c2ccccc2)s1 do in these assays?
PABP polyA inh: inactive; eIF4H FP inh: 74; PABP1 MLLE inh: inactive
